We go through 71 molecules from PubChem BioAssay AID686978 (National Center for Advancing Translational Sciences (NCATS), 2013).

Screen size: about 420,000 compounds; about 64,000 (15%) were called active. Roughly 27% stayed inconclusive and do not appear here. Calls follow the shape of the dose curve; as a rule, active = well fitted inhibition curve with a large enough effect; inconclusive = small, poorly fitted or top-dose-only effect; inactive = flat fitted curve, though single readings scatter. The list is a sample of the results. Entries that show only a call come without a potency.
Potency is read from the fitted curve at half-maximal effect.

The assay is described as follows: qHTS for Inhibitors of human tyrosyl-DNA phosphodiesterase 1 (TDP1): qHTS in cells in absence of CPT. Also: nearly all actives have a fitted effect of over 55% in size. The settings on record: DT40 Tdp1-/- hTDP1 cells, no CPT, ATP luminescence, 48 h; activity change, negative = growth inhibition: at 46.2 µM (top of the series). In outline: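 Chicken DT40 Tdp1-/- cells complemented with human TDP1, screened without camptothecin (DMSO vehicle only), 400 cells/well. Compounds pin-transferred, cells incubated at 37 °C for at least 48 hr. Growth read as ATP-dependent luminescence (CellTiter-Glo, 30 min at RT).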
`Cc1ccc(NS(=O)(=O)c2cn(C)c(=O)n(C)c2=O)c(C)c1`: the Potency entry is “inactive”.
On to `Cc1ccc(NC(=O)c2sccc2C)cc1[N+](=O)[O-]`, for which the Potency entry is “inactive”.
Regarding `O=C(Nc1nsc(-c2ccccc2)n1)c1ccncc1`, the Potency result was “inactive”.
As for `CC(=O)c1ccc(NC(=O)CSC(=S)N2CCCC2)cc1`, the Potency result is “inactive”.
As to `CCNC(=S)NNC(=O)c1ccc2ncccc2c1`, the Potency result is “inactive”.
Next, `Cc1cccc(OCCC(=O)Nc2ccccc2C(N)=O)c1`: 11.6 µM (active); `CSc1ncccc1C(=O)NCc1ccccc1Cl`: “inactive”; `CCOC(=O)C1CCc2nc3ccccc3c(=O)n21` (stereo unspecified): “inactive”.
With `O=C(Nc1ccccc1C(=O)N1CCCCCC1)c1ccccc1Cl`, the Potency result is “inactive”.
For `CCCCN(C(=O)c1ccc(S(=O)(=O)N2CCOCC2)cc1)C1CCS(=O)(=O)C1` (stereo unspecified), the Potency entry is “inactive”.
With `Cc1cc(=O)[nH]c(SCc2cc(Cl)ccc2OC(F)F)n1`, the Potency entry is “inactive”.
For `O=C(CSc1nnc(Cn2cnc3ccccc32)o1)c1ccccc1`, the Potency is 10.3 µM (active).
For `CCc1ccc(Oc2coc3cc(O)ccc3c2=O)cc1`, the Potency result was “inactive”.
On to `Cc1cccc2c1-c1sc(C(=O)NCCCN3CCc4ccccc4C3)cc1CO2`, for which the Potency was 20.6 µM (active).
As for `CC1(C)CC(=O)c2sc(N)nc2C1`, the Potency entry is “inactive”.
As for `COc1ccc(S(=O)(=O)NCC(=O)NCc2cc(=O)n(C)c(=O)n2C)cc1F`, the entry is “inactive”; as for `CCCCc1nc(NCc2ccccc2)c(C#N)c2c1CCCC2`, “inactive”.
Next, `O=C(COC(=O)CCc1nc2ccccc2c(=O)[nH]1)Nc1ccc(N2CCOCC2)cc1`: “inactive”; `CCCC/C(C)=N/NC(=O)NC1CCCCC1`: “inactive”.
For the molecule `O=C(c1ccc(Cl)c(Cl)c1)N1CCCC1`, the Potency result was “inactive”.
Next, `CCn1c(CNS(=O)(=O)c2ccc(Cl)cc2)n[nH]c1=S`: “inactive”; `COc1ccccc1-c1n[nH]nc1C1=CC(=O)CC(C)(C)C1`: “inactive”; `FC(F)(F)c1ccccc1-c1cc(NCc2ccccc2)ncn1`: 9.2 µM (active).
On to `CCCCCCn1c(CN2CCCCC2)nc2c1c(=O)n(C)c(=O)n2C`, for which the Potency is 20.6 µM (active).
With `COc1ccc(N2CCN(C(=O)CN3C(=O)COc4ccccc43)CC2)cc1`, the Potency result is “inactive”.
On to `COc1ccc(CCc2nnc(CCC(=O)NCc3cnn(-c4ccccc4C)c3)o2)cc1`, for which the Potency entry was “inactive”.
As for `Brc1ccc(-c2noc(-c3ccccc3)n2)o1`, the entry is “inactive”; as for `COc1ccc(-n2cnnc2SCC(=O)Nc2cccc(S(N)(=O)=O)c2)cc1`, “inactive”; as for `CN1c2ccc(Cl)cc2-c2nc(SCC(=O)Nc3cc(F)ccc3F)ncc2S1(=O)=O`, 23.1 µM (active).
As for `CC(=O)c1ccc(NC(=O)CCc2nc(-c3ccc(C)cc3)no2)cc1`, the Potency is 16.4 µM (active).
Take `COc1cccc(CNc2nc(NCc3cccs3)nc3ccsc23)c1`: the Potency is 10.3 µM (active).
As for `CCn1c(SCC(=O)NC2CCCC2)nnc1-c1ccoc1C`, the entry is “inactive”.
Next, `CC1CCN(S(=O)(=O)c2ccc3c(c2)n(C)c(=O)n3C)CC1`: “inactive”.
Regarding `O=C(CNCc1ccco1)Nc1cc(S(=O)(=O)N2CCOCC2)ccc1N1CCCC1`, the Potency entry is “inactive”.
Regarding `O=C(Nc1ccc(F)cc1)C1CCCN(S(=O)(=O)c2ccc(-n3cnnn3)cc2)C1` (stereo unspecified), the Potency entry was “inactive”.
For `CCCCCc1ccc(-c2cn(Cc3ccc4ccccc4c3)nn2)cc1`, the Potency result was “inactive”.
As for `Cc1ccccc1NC(=O)c1nn(-c2ccc(F)c(F)c2)ccc1=O`, the entry is “inactive”; as for `Nc1cc(=O)n(Cc2ccccc2)c(=O)n1Cc1ccccc1`, “inactive”.
As to `COC(=O)c1cc(NC(=O)CN2CCC(C(N)=O)(N3CCCCC3)CC2)cc(C(=O)OC)c1`, the Potency entry is “inactive”.
Consider `Cc1ccccc1CNC(=O)CCCn1nc(C)c2sc3ccccc3c2c1=O`, for which the Potency was 20.6 µM (active).
For `CCCc1cc(=O)[nH]c2nnc(SCC(=O)Nc3nnc(SCC)s3)n12`, the Potency entry is “inactive”.
Take `O=C(NCc1ccccn1)Nc1ccc(Cl)cc1`: the Potency entry is “inactive”.
For the molecule `[O-][n+]1ccc(OCc2ccccc2)cc1`, the Potency result is “inactive”.
For `O=C(c1ccc(Cl)cc1)c1cnc(Nc2ccccc2)s1`, the Potency result was “inactive”.
On to `CCc1ccc(C(=O)NN=C2CCCCCC2)s1`, for which the Potency entry was “inactive”.
As for `CCN(CC)C(=O)CN(c1cccc([N+](=O)[O-])c1)S(=O)(=O)c1ccccc1`, the entry is “inactive”.
As to `Cc1ccc(SCC(=O)N2CCN(c3ccc(F)cc3)CC2)cc1`, the Potency result is “inactive”.
Consider `CSc1nc2ccccc2cc1/C=C(\C#N)c1ccc(Cl)cc1Cl`, for which the Potency result was “inactive”.
As to `Cc1nc(Nc2ccccc2C)c2cnn(C)c2n1`, the Potency result is “inactive”.
In the case of `Cc1ccc(S(=O)(=O)N(CC(=O)NCCSC2CCCCC2)c2ccccc2F)cc1`, the Potency is 18.4 µM (active).
Next, `CC(C)C(=O)N1c2ccccc2NC2=C(C(=O)CCC2)C1c1ccc(N(C)C)cc1` (stereo unspecified): “inactive”.
On to `O=C(NCc1cccs1)c1ccc(CS(=O)Cc2ccccc2Cl)o1` (stereo unspecified), for which the Potency result is “inactive”.
Regarding `COc1ccc(-c2csc(Nc3ccc(O)cc3)n2)cc1`, the Potency is 6.51 µM (active).
In the case of `COC(=O)c1ccc(OCC(O)CN(CCO)CC(O)Cn2ccc3ccccc32)cc1` (stereo unspecified), the Potency entry is “inactive”.
As for `CC(OC(=O)CNC(=O)c1cccc(F)c1)C(=O)NC1CCCCC1C` (stereo unspecified), the entry is “inactive”; as for `CCOC(=O)C(Cc1ccccc1)NC(=O)CCc1c(C)nc2c(c(C)nn2-c2ccc(C)c(C)c2)c1C` (stereo unspecified), “inactive”.
With `COc1ccc(CC2c3cc(OC)c(OC)cc3CC[N+]2(C)CCC(=O)OCCCCCOC(=O)CC[N+]2(C)CCc3cc(OC)c(OC)cc3C2Cc2ccc(OC)c(OC)c2)cc1OC` (stereo unspecified), the Potency is 13 µM (active).
`CCCOC(=O)c1cc2ccccc2oc1=O`: the Potency result was “inactive”.
As for `Cc1ccc(-n2ncc3c(Nc4cccc(C(=O)O)c4)ncnc32)cc1`, the Potency result was “inactive”.
As for `N#Cc1cccc(Nc2c3c(nc4ccccc24)CCCC3)c1`, the Potency is 25.9 µM (active).
In the case of `CCN(CC)N=Nc1cccc(NC(C)=O)c1`, the Potency is 3.26 µM (active).
Take `Cc1nn(CC(=O)NC2CCCCC2)c(=O)c2cccn12`: the Potency result was “inactive”.
As for `Cc1nnc(NC(=O)CSc2nc(C3CCCCC3)nc3ccccc23)s1`, the Potency entry is “inactive”.
As for `Cc1ccc(-c2noc(CNC(=O)c3ccoc3C)n2)cc1`, the entry is “inactive”.
Regarding `CCOC(=O)C1=C(C)NC(=S)NC1c1cccs1` (stereo unspecified), the Potency result is “inactive”.
With `CCOc1cc(NC(=O)CCl)c(OCC)cc1NC(C)=O`, the Potency was 16.4 µM (active).
With `CCOc1ccc(-n2c(SCC(=O)Nc3ccc(OC)cc3)nc3sc4c(c3c2=O)CCN(C)C4)cc1`, the Potency result was “inactive”.
Next, `O=C(NCc1ccccc1)C(=O)NCC(c1ccco1)S(=O)(=O)c1ccc(Cl)cc1` (stereo unspecified): 18.4 µM (active); `O=C(N/N=C/c1cccc(OCc2ccccc2)c1)c1ccc(Br)o1`: “inactive”.
With `CCOC(=O)c1ccccc1C(=O)N1CCOCCOCCOCC1`, the Potency entry was “inactive”.
Take `COC(=O)Nc1ccc(S(=O)(=O)Nc2cc(OC)nc(OC)n2)cc1`: the Potency result was “inactive”.
